# Source: PubChem BioAssay (Broad Institute)
# Only a selection was taken, and hits are over-represented in it overall.
# BL2 CD40 inh = CD40 pathway inhibition in BL2 cells; 83,000 tested, 0.94% active; BL2 NF-kB luciferase reporter, CD40L-induced, 4 h; inhibition, % at 10 µM; AID 1053188;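 active = mean inhibition of at least 50% with a set share of replicates also reaching that level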;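 also: 0% = neutral control wells and 100% = IKK inhibitor VII at 50 µM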
# The depositor's hits bear a star; ! = repeats disagree; [ ] = another dose, or the depositor's remark.
SMILES,BL2 CD40 inh
COCC(=O)N1[C@H](CO)[C@H](c2ccccc2-c2cccc(F)c2)[C@@H]1C#N,-17[25 µM]
COc1ccc(/C=N\n2nnc3ccccc32)cc1,58*
O=C(C[C@@H]1CC[C@H]2[C@@H](COC[C@@H](O)CN2S(=O)(=O)c2ccccc2)O1)NCCN1CCCCC1,4
CSc1nnc(CNC(=O)C23CC4CC(CC(C4)C2)C3)n1Cc1ccccc1,8
C[C@H](CO)N1C[C@H](C)[C@@H](CN(C)Cc2ccc(Cl)c(Cl)c2)OCc2ccccc2-c2c(n(C)c3ccccc23)C1=O,31[25 µM]
O=C(Nc1cccc(Cl)c1)N1C[C@@H]2[C@H](c3ccccc31)[C@@H](CO)N2C(=O)C1CC1,3
CCS(=O)(=O)Nc1ccc2c(c1)C(=O)N(C)[C@@H]1CC[C@H](CC(=O)N[C@@H]3CCN(Cc4ccccc4)C3)O[C@@H]1CO2,5[25 µM]
OCc1ccc(O)c2ncccc12,29
CCC(=O)N1CC[C@@H]2[C@@H](CO)Nc3ccc(C#Cc4ccccc4F)cc3[C@@H]21,-7[25 µM]
CC1=C(C#N)c2nc(N)c(C#N)c(C)c2/C1=C\c1ccccc1,49*
CC(C)NC(=O)Nc1cccc2c1O[C@@H](CN(C)S(C)(=O)=O)[C@H](C)CN(C)C2=O,0
CCCNC(=O)N[C@H]1CC[C@H](CCn2cc(C3CCCC3)nn2)O[C@H]1CO,-2
COCCNC(=O)[C@H]1[C@H](CO)[C@H]2Cn3c(cccc3=O)[C@@H]1N2Cc1cccc(Cl)c1,1[25 µM]
C[C@H](CO)N1C[C@H](C)[C@@H](CN(C)Cc2ccc(Oc3ccccc3)cc2)OCc2ccccc2-c2ccccc2C1=O,69*[25 µM]
COc1ccc(S(=O)(=O)N(C)C[C@H]2Oc3c(NC(=O)Nc4c(C)noc4C)cccc3C(=O)N([C@H](C)CO)C[C@H]2C)cc1,-4[25 µM]
CO[C@@H]1CN(C)C(=O)c2ccc(NC(=O)Nc3cccc(Cl)c3)cc2OC[C@H](C)N(C(=O)Nc2c(C)noc2C)C[C@H]1C,-6
O=C(NC1CCCC1)c1nc2c(nnn2Cc2cccc(Cl)c2)c(=O)[nH]1,22
C[C@H]1CCCCO[C@@H](CN(C)C(=O)C2CCCCC2)[C@@H](C)CN([C@@H](C)CO)C(=O)c2cc(NS(=O)(=O)c3ccccc3)ccc2O1,10[25 µM]
C[C@H]1CN([C@@H](C)CO)C(=O)c2c(c3ccccc3n2C)-c2ccccc2CO[C@H]1CN(C)S(=O)(=O)c1ccccc1F,-4
O=C(Cc1cccnc1)N1CC(=O)N2[C@H](C1)[C@@H](c1ccc(C3=CCCCC3)cc1)[C@@H]2CO,7
COCC(=O)N1[C@@H](CO)[C@@H](c2ccccc2)[C@@H]1CNC(=O)c1ccccn1,0
O=C(C1CCCC1)N1CC(=O)N2[C@@H](CO)[C@H](c3ccc(C#CCc4ccccc4)cc3)[C@@H]2C1,93*
N#C[C@H]1[C@@H](c2ccc(-c3cccc(F)c3)cc2)[C@H](CO)N1C(=O)NC1CCCC1,-3[25 µM]
COc1ccc(NC(=O)N(C)C[C@@H]2OCCCC[C@@H](C)Oc3ccc(NC(=O)Nc4ccccc4)cc3C(=O)N([C@H](C)CO)C[C@H]2C)cc1,0
Cc1ccc(-c2cc(-c3ccccc3)c(C#N)c(N)n2)o1,46*
SMILES,BL2 CD40 inh
Cc1ccnc(NC(=O)c2cc3ccccc3o2)c1,88*
Oc1ccc2ccccc2c1CNc1ccccc1,-4
CCCCCCCCCCCCCCCC(=O)C1C(=O)OC(CO)C1=O (stereo unspecified),-13[25 µM]
CN(C)C(=O)c1ccc(-c2ccc3c(c2)[C@H]2[C@H](CCN2C(=O)C2CCC2)[C@H](CO)N3C)cc1,5
CN(C)C(=S)N=c1ssc(=S)n1Cc1ccccc1,44*
COc1cccc(-c2ccc([C@@H]3[C@@H](C#N)N(C(=O)Cc4ccccc4)[C@@H]3CO)cc2)c1,-3
COc1ccc(S(=O)(=O)N(C)C[C@H]2OCc3ccccc3-c3ccccc3C(=O)N([C@H](C)CO)C[C@@H]2C)cc1,-6
CC(=NNC(=O)c1ccncc1)c1ccccc1O,-48
C(=Cc1cnc2ccccc2n1)c1ccc2c(c1)OCO2,98*
C[C@@H](NC(=O)[C@@H]1[C@@H](CO)[C@@H]2Cn3c(ccc(C4=CCCC4)c3=O)[C@H]1N2C(=O)C1CC1)c1ccccc1,-3[25 µM]
O=C(NC1CCCC1)[C@H]1[C@H](CO)[C@H]2Cn3c(ccc(-c4ccc(F)cc4)c3=O)[C@@H]1N2Cc1cocn1,2
CN1CCN(C(=O)C[C@H]2C[C@@H]3c4cc(NC(=O)C5CCC5)ccc4O[C@@H]3[C@H](CO)O2)CC1,-5[25 µM]
CCOc1ccc(S(=O)(=O)N2CCCC(C(=O)NCc3ccccn3)C2)cc1Cl (stereo unspecified),-1
CC[n+]1c(/C=C(/C)SC)sc2ccccc21,26
CCS(=O)(=O)N1Cc2ccccc2CC1C(=O)Nc1nc2ccccc2[nH]1 (stereo unspecified),-83
CN(C)C(=O)c1cccc(-c2cccc(-c3nc(C(=O)NCc4ccccc4)cc4c3[C@@H](CCO)N([S@](=O)C(C)(C)C)C4)c2)c1,25
Cc1ccc(-c2ccc([C@@H]3[C@@H]4CN(Cc5ccccc5F)C[C@H]3N4)cc2)cc1,-6[25 µM]
N#C[C@H]1[C@H](c2ccccc2C2=CCCCC2)[C@H](CO)N1C(=O)c1cccc(F)c1,-12[25 µM]
COc1ccc(-c2ccc([C@@H]3[C@H](C#N)N(C(=O)c4cccc(F)c4)[C@H]3CO)cc2)cc1,20[25 µM]
CC(C)NC(=O)N1[C@H](CO)[C@H](c2ccc(C#CC3CCCC3)cc2)[C@@H]1C#N,-20
CN(C)c1ccc2c(c1)[C@@H]1C[C@@H](CC(=O)O)O[C@@H](CO)[C@@H]1O2,-2[25 µM]
C[C@H]1CN([C@@H](C)CO)C(=O)CCCn2nncc2CO[C@@H]1CN(C)S(C)(=O)=O,3[25 µM]
O=C1NNC(=O)C1c1ccccc1,7
CN1CCN(Cc2nc3c(c(=O)n(C)c(=O)n3C)n2CCCc2ccccc2)CC1,3
Cc1cc(C)cc(N2C(=O)CC(Sc3nnnn3-c3ccccc3)C2=O)c1 (stereo unspecified),99*
SMILES,BL2 CD40 inh
CC(=O)NC12CC3CC(C1)CC(C(=O)OCC(=O)c1ccc4c(c1)OCCO4)(C3)C2,59*
COc1ccccc1NC(=O)N(C)C[C@H]1OCc2ccccc2-c2ccccc2C(=O)N([C@@H](C)CO)C[C@H]1C,-11
O=C(C[C@H]1C[C@@H]2c3cc(NC(=O)NC4CCCC4)ccc3O[C@@H]2[C@@H](CO)O1)NCc1ccccn1,0
O=C(Nc1cccc(Cl)c1)N[C@@H]1CC[C@@H](CCNC(=O)C2CCCC2)O[C@H]1CO,-3
O=C(C[C@@H]1C[C@@H]2c3cc(NC(=O)Nc4ccc(F)cc4)ccc3O[C@@H]2[C@@H](CO)O1)NC1CCCC1,3
Cc1cnc2c(N)cc(C)c(C)c2c1,90*
c1ccc(-c2noc(-c3ccco3)n2)nc1,-71
N#Cc1c(-c2ccco2)cc(-c2cccnc2)nc1N,2
N#C[C@@H]1[C@H](c2ccc(C#CC3CCCC3)cc2)[C@H](CO)N1C(=O)c1cccc(F)c1,-16
O=C(Cc1ccccc1)N1CC[C@@H]2[C@H](CO)Nc3ccc(-c4cccc(F)c4)cc3[C@@H]21,-22[25 µM]
